Read-out in experiment [1]: Cytochrome P450 (CYP1A1), CYP1A1 (gene 1543)
The experiment in a line: LTEA_HepaRG_CYP1A1: Life Technologies and Expression Analysis (LTEA) Assay for Cytochrome P450 (CYP1A1) using HepaRG (AID 2283454). Conditions: mRNA level, 48 h; actives raise or lower the signal. An outline of the steps: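 Differentiated human HepaRG cells, after 48 h plating, exposed in duplicate for 48 h in serum-free induction medium to 8 half-log concentrations up to 100 uM in 0.5% DMSO. CYP1A1 mRNA by qRT-PCR, normalized to ACTB/GAPDH/POLR2A; bidirectional fit versus DMSO.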

Read-out in experiment [2]: Forkhead box O1 (FOXO1), FOXO1 (gene 2308)
The experiment in a line: LTEA_HepaRG_FOXO1: Life Technologies and Expression Analysis (LTEA) Assay for Forkhead box O1 (FOXO1) using HepaRG (AID 2283456). Conditions: mRNA level, 48 h; actives raise or lower the signal. In a few lines: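 Using one lot of HepaRG hepatic cells kept in 0.5% DMSO, the team applied test chemicals in duplicate, half-log dilutions from 100 uM, for 48 h. Expression, normalised to ACTB/GAPDH/POLR2A, was compared with vehicle in either direction.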

Experiment [3] in a line: CEETOX_H295R_TESTO: CeeTox H295R High-throughput Steroidogenesis Assay for Testosterone (TESTO) (AID 2283457). Conditions: actives raise or lower the signal. In a few lines:
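H295R adrenal cells, passage ≤10, exposed to chemicals for 48 h. Testosterone in medium measured by MTBE extraction and HPLC-MS/MS against a 7-point standard curve. Bidirectional fit versus DMSO; MTT viability checked in the same wells.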

Read-out in experiment [4]: growth arrest and DNA damage 45 (GADD45A), GADD45A (gene 1647)
The experiment in a line: LTEA_HepaRG_GADD45A: Life Technologies and Expression Analysis (LTEA) Assay for growth arrest and DNA damage 45 (GADD45A) using HepaRG (AID 2283458). Conditions: mRNA level, 48 h; actives raise or lower the signal. An outline of the steps: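 HepaRG, 48 h exposure, 8 conc. (top 100 uM, half-log steps), 0.5% DMSO vehicle, duplicates. Read-out: qRT-PCR mRNA level, housekeeping-normalized (ACTB/GAPDH/POLR2A). Curves fit bidirectionally vs DMSO baseline.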

Read-out in experiment [5]: Forkhead box O3 (FOXO3), FOXO3 (gene 2309)
The experiment in a line: LTEA_HepaRG_FOXO3: Life Technologies and Expression Analysis (LTEA) Assay for Forkhead box O3 (FOXO3) using HepaRG (AID 2283459). Conditions: mRNA level, 48 h; actives raise or lower the signal. An outline of the steps:
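Gene-expression endpoint: FOXO3 transcript level by qRT-PCR in HepaRG cultures treated 48 h with chemicals up to 100 uM (half-log, 0.5% DMSO vehicle).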

Read-out in experiment [6]: ABC Transporter (ABCB1), ABCB1 (gene 5243)
Description: LTEA_HepaRG_ABCB1: Life Technologies and Expression Analysis (LTEA) Assay for ABC Transporter (ABCB1) using HepaRG (AID 2283460). Conditions: mRNA level, 48 h; actives raise or lower the signal. In a few lines: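 Human liver HepaRG line treated 48 h with up to 100 uM compound (eight half-log points, 0.5% DMSO); ABCB1 mRNA change fitted bidirectionally against DMSO controls.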

Read-out in experiment [7]: growth arrest and DNA damage 45 (GADD45B), GADD45B (gene 4616)
Description: LTEA_HepaRG_GADD45B: Life Technologies and Expression Analysis (LTEA) Assay for growth arrest and DNA damage 45 (GADD45B) using HepaRG (AID 2283461). Conditions: mRNA level, 48 h; actives raise or lower the signal. An outline of the steps:
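Differentiated human HepaRG cells in serum-free induction medium exposed 48 h in duplicate to eight concentrations, top 100 uM, half-log steps, 0.5% DMSO. GADD45B mRNA by TaqMan qRT-PCR, normalized to ACTB, GAPDH, POLR2A; bidirectional fit versus DMSO.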

Read-out in experiment [8]: ABC Transporter (ABCC3), ABCC3 (gene 8714)
The experiment in a line: LTEA_HepaRG_ABCC3: Life Technologies and Expression Analysis (LTEA) Assay for ABC Transporter (ABCC3) using HepaRG (AID 2283462). Conditions: mRNA level, 48 h; actives raise or lower the signal. An outline of the steps:
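Differentiated human HepaRG cells exposed 48 h in serum-free induction medium, 0.5% DMSO vehicle, 8-point half-log series to 100 uM in duplicate. ABCC3 mRNA by qRT-PCR, normalised to ACTB, GAPDH, POLR2A; bidirectional fit vs DMSO.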

Read-out in experiment [9]: CFLAR gene, CFLAR (gene 8837)
The experiment in a line: LTEA_HepaRG_CFLAR: Life Technologies and Expression Analysis (LTEA) Assay for CFLAR gene using HepaRG (AID 2283455). Conditions: mRNA level, 48 h; actives raise or lower the signal. An outline of the steps: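 Gain- or loss-of-signal changes in CFLAR transcript were fitted bidirectionally relative to 0.5% DMSO. Cells (HepaRG, duplicate wells) were dosed for 48 h across eight half-log concentrations topping at 100 uM; quantitation by TaqMan qRT-PCR.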

Read-out in experiment [10]: ABC Transporter (ABCB11), ABCB11 (gene 8647)
Description: LTEA_HepaRG_ABCB11: Life Technologies and Expression Analysis (LTEA) Assay for ABC Transporter (ABCB11) using HepaRG (AID 2283463). Conditions: mRNA level, 48 h; actives raise or lower the signal. In a few lines: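 Using HepaRG cultures held in 0.5% DMSO, chemicals were tested at half-log dilutions from 100 uM for 48 h. Induction or suppression of ABCB11 mRNA, normalized to ACTB, GAPDH and POLR2A, was fitted bidirectionally against vehicle.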

Molecules are shown by their SMILES. The source made the active and inactive calls. Rule for the calls: active = hit-call score of the fitted dose curve at least 0.9, where 1 is the maximum; inactive = score below 0.9.

With `CC(C)N(Cc1ccccc1)C(=O)C(C)(C)C`, in [1], the AC50 – broadly, the concentration giving half of the maximal activity seen – was 50 µM (active). The outcome in experiment [2], in experiment [3], in experiment [4], in [5], in experiment [6] and in experiment [7] was inactive. In addition, the result in experiment [8] was inactive.

With `Clc1ccc(C(c2ccc(Cl)cc2)C(Cl)Cl)cc1`, the AC50 in experiment [1] is 29.5 µM (active); in [6], 31.6 µM (active). Also, the compound was classed as inactive in experiment [2], in experiment [4], in [5], in [7] and in experiment [8].

On to `CN(C)[C@@H]1C(=O)C(C(N)=O)=C(O)[C@@]2(O)C(=O)C3=C(O)c4c(O)cccc4[C@@](C)(O)[C@H]3C[C@@H]12`, for which the half-maximal activity concentration (AC50) in experiment [1] is 34.7 µM (active). The call in experiment [9], in experiment [2], in experiment [4], in experiment [5], in experiment [6] and in experiment [7] was inactive. Moreover, the outcome in experiment [8] and in [10] was inactive.

For the compound `CC(C)(C)OOC(=O)c1ccccc1`, the AC50 in experiment [1] is 83.2 µM (active). Further, the call in experiment [9], in experiment [2], in experiment [4], in experiment [5], in [6] and in [7] was inactive. Further, the compound was classed as inactive in [8] and in [10].

For the compound `ClC1=C(Cl)[C@]2(Cl)[C@H]3[C@H]([C@@H]4C=C[C@H]3C4)[C@@]1(Cl)C2(Cl)Cl`, the half-maximal activity concentration (AC50) in experiment [1] was 38.3 µM (active). The outcome in [2], in [4], in experiment [5], in experiment [6], in experiment [7] and in experiment [8] was inactive.

On to `CO[C@@H]1[C@H](OC(=O)NC(=O)CCl)CC[C@]2(CO2)[C@H]1[C@@]1(C)O[C@@H]1CC=C(C)C`, for which the concentration at half-maximal activity (AC50) in experiment [1] is 16 µM (active); in experiment [10], 0.286 µM (active). In addition, the result in [9], in experiment [2], in experiment [4], in experiment [5], in [6] and in [7] was inactive. The outcome in experiment [8] was inactive.

For `C1=Cc2cccc3cccc1c23`, in experiment [1], the AC50 is 20.9 µM (active). The result in [2], in [4], in experiment [5], in [6], in experiment [7] and in experiment [8] was inactive.

For `ClC1=C(Cl)C2(Cl)C3C(Cl)C=CC3C1(Cl)C2(Cl)Cl` (stereo not given), the half-maximal activity concentration (AC50) in [1] is 18.3 µM (active); in [6] it was 1.45 µM (active). Also, the call in experiment [2], in experiment [4], in experiment [5], in experiment [7] and in experiment [8] was inactive.

As for `Cc1ccc(N=C=O)cc1N=C=O`, in experiment [1], the half-maximal activity concentration (AC50) was 40.4 µM (active). The compound was classed as inactive in experiment [2], in experiment [4], in experiment [5], in [6], in [7] and in experiment [8].

With `N#CC(Br)Br`, the result in experiment [1], in experiment [9], in experiment [2], in experiment [4], in [5] and in [6] was inactive. In addition, the compound was called inactive in experiment [7], in [8] and in experiment [10].

Take `O=C(Nc1ccccc1)c1ccccc1I`: the concentration at half-maximal activity (AC50) was 27.7 µM (active) in experiment [1], 14.6 µM (active) in experiment [5], 17.1 µM (active) in experiment [7] and 23.3 µM (active) in experiment [10]. Besides, the compound was classed as inactive in experiment [2], in [3], in [4], in experiment [6] and in [8].

`CCN(CC)N=O`: the concentration at half-maximal activity (AC50) in experiment [1] was 76.5 µM (active). In addition, the compound was called inactive in experiment [9], in experiment [2], in experiment [4], in experiment [5], in experiment [6] and in experiment [7]. In addition, the call in experiment [8] and in experiment [10] was inactive.

Consider `COC(=O)Nc1nc2ccccc2[nH]1`, for which the AC50 in [1] was 24.7 µM (active). In addition, the compound was classed as inactive in experiment [9], in experiment [2], in experiment [4], in experiment [5], in experiment [6] and in experiment [7]. The call in experiment [8] and in [10] was inactive.

As to `CCCCCCCCCCCCCN1CC(C)OC(C)C1` (stereo not given), in experiment [1], the AC50 is 50 µM (active). Also, the compound was called inactive in [9], in [2], in [4], in experiment [5], in experiment [6] and in [7]. Further, the result in [8] and in experiment [10] was inactive.

On to `Nc1ccc(Cl)cc1N`, for which the half-maximal activity concentration (AC50) in experiment [1] was 1.81 µM (active); in experiment [2] it was 29.4 µM (active); in [4], 13.3 µM (active); in experiment [5], 21.5 µM (active); in [6], 19.6 µM (active); in experiment [7], 13.3 µM (active). In addition, in experiment [8], the AC50 was 35.8 µM (active). The call in experiment [3] was inactive.

On to `Nc1ccc([N+](=O)[O-])cc1`, for which the AC50 in [1] is 50 µM (active). Moreover, the call in [2], in experiment [4], in [5], in experiment [6], in [7] and in [8] was inactive. Also, the outcome in experiment [10] was inactive.

`Clc1ccc(C(c2ccc(Cl)cc2)C(Cl)(Cl)Cl)cc1`: the concentration at half-maximal activity (AC50) in experiment [1] was 9.54 µM (active); in [6], 50 µM (active). Besides, the outcome in [2], in experiment [4], in [5], in experiment [7], in experiment [8] and in experiment [10] was inactive.

For the compound `CC(C)(C)C(O)(CCc1ccc(Cl)cc1)Cn1cncn1` (stereo not given), the values for the half-maximal activity concentration (AC50) in experiment [1] and in experiment [6] were 6.47 µM (active) and 3.45 µM (active), respectively. In addition, the compound was called inactive in [2], in experiment [4], in [5], in experiment [7], in experiment [8] and in [10].

`CCCCCCCCOC(=O)c1ccc(C(=O)OCCCCCCCC)c(C(=O)OCCCCCCCC)c1`: the half-maximal activity concentration (AC50) in experiment [1] is 50.5 µM (active). For the same compound, the compound was classed as inactive in experiment [2], in experiment [4], in experiment [5], in experiment [6], in experiment [7] and in [8].

Take `[As]#[In]`: the compound was classed as inactive in [1], in experiment [2], in [4], in experiment [5], in [6] and in experiment [7]. Further, the call in [8] and in [10] was inactive.

For `CC(O)CCO` (stereo not given), the compound was classed as inactive in experiment [1], in experiment [2], in [4], in [5], in experiment [6] and in [7]. Moreover, the call in experiment [8] and in experiment [10] was inactive.
